From PubChem
Shown are actives, neighbours in structure and some others; about 3% of the full set was active somewhere.
Nrf2 block: Nrf2 qHTS screen for inhibitors. A549 ARE-Fluc reporter, luciferase luminescence, 18-24 h. Potency, µM (doses to about 46 µM), hits mostly inhibitors. 360,000 compounds, 2.1% hits. AID 504444, 2011; note: nearly all actives have a fitted effect of over 60% in size
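Two sequential reads on A549 ARE_Fluc cells exposed to compound for 18-24 h: a CellTiter-Fluor fluorescence read for viability, then a luciferase luminescence read for Nrf2/ARE activity.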
Nrf2 activator: qHTS of Nrf2 Activators; AREc32 ARE-luciferase reporter (MCF7-derived line), luminescence, 24 h; Potency, µM (series often up to 46.1 µM), usual class: activators; 410,000 compounds, 0.31% hits; AID 624171, 2012; note: nearly all actives have a fitted effect of over 65% in size
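ARE-driven firefly luciferase activity in AREc32 cells measured after a 24 hr compound exposure at 37 deg C, using Steady-Glo reagent and a 30 min room-temperature hold.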
TrxR1 substrate: qHTS Assay for Substrates of Mammalian Selenoprotein Thioredoxin Reductase 1 (TrxR1): qHTS; Thioredoxin reductase 1, cytoplasmic (Rattus norvegicus), O89049; purified TrxR1 substrate turnover, NADPH consumption readout; Potency, µM (top dose mostly 114 µM); 390,000 compounds, 0.01% hits; AID 588456, 2011; note: nearly all actives have a fitted effect of over 50% in size
Target sequence (O89049 whole entry, looked up): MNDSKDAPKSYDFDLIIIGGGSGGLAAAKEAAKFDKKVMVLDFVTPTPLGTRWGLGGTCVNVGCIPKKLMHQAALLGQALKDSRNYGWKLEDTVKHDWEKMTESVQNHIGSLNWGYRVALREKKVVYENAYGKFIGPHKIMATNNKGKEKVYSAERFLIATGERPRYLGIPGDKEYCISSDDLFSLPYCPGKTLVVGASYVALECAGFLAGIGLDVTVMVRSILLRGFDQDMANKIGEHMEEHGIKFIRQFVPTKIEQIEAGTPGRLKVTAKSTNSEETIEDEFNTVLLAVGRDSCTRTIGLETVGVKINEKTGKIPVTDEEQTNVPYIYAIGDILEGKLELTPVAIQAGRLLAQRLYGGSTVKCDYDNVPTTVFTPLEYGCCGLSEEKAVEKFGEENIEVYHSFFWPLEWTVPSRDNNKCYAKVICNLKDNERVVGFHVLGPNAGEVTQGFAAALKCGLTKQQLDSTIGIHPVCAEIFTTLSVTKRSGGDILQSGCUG
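Rat TrxR1, dispensed at 90 nM, was prereduced with 400 uM NADPH (final) for 5 min at ~22 deg C, then incubated with compound 15 min before 400 uM selenite. A first-read NADPH fluorescence drop versus no-compound background flagged substrates.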
rTrxR1 inhibitor: qHTS Assay for Inhibitors of Mammalian Selenoprotein Thioredoxin Reductase 1 (TrxR1): qHTS | Potency, µM (series often up to 114 µM), most hits filed as inhibitors | Thioredoxin reductase 1, cytoplasmic (Rattus norvegicus), O89049 | 390,000 compounds, 1% hits | recombinant rTrxR1, NADPH fluorescence consumption, selenite substrate | AID 588453, 2011; note: nearly all actives have a fitted effect of over 65% in size
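Rat TrxR1 (90 nM in the dispensed reagent) was pre-reduced with 400 uM NADPH for 5 min at room temperature, then incubated with compound for 15 min. After 400 uM selenite was added, NADPH fluorescence (Ex 340/Em 450 nm) was followed for 8 min.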
GALK inhibitor: qHTS Assay for Inhibitors of Human Galactokinase (GALK); P51570; Purified GALK, Kinase-Glo residual ATP luminescence; Potency, µM (titrated, usually from 57.5 µM), hits mostly inhibitors; 270,000 compounds, 0.007% hits
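Luminescence from leftover ATP (Ultra-Glo luciferase/luciferin) served as read-out after a 1 h room-temperature reaction of 5 nM GALK with 35 uM ATP and 100 uM galactose.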
A549 viability: Nrf2 qHTS screen for inhibitors: counterscreen for cytotoxicity; Potency, µM (series often up to 46 µM), actives largely listed as inhibitors; 390,000 compounds, 0.16% hits; A549 ARE-Fluc cells, CellTiter-Fluor viability, 18-24 h
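Cytotoxicity counterscreen: CellTiter-Fluor fluorescence was measured in A549 ARE_Fluc cells after 18-24 h of compound exposure in a concentration series. The subsequent BugLite luminescent read reports ARE-luciferase activity.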
Numbers stand for hits; 0 = inactive; ? = inconclusive; - = no result shown; [ ] = dose if it differs, or a comment. Calls come from the whole dose curve; as a rule, active = well fitted curve in the direction sought with a large enough effect; inconclusive = small, poorly fitted or top-dose-only effect, or another doubt; inactive = no such curve, though single readings can be large; an effect the other way counts as inactive or inconclusive.

SMILES	Nrf2 block	Nrf2 activator	TrxR1 substrate	rTrxR1 inhibitor	GALK inhibitor	A549 viability
O=C(CSC1=NCCS1)Nc1ccc(S(=O)(=O)N2CCCCCC2)cc1	14.6µM	0	0	0	0	0
CCN(CC)c1ccc(/C=N/Nc2cccc(C)c2)c(O)c1	0	0[9.22 µM]	0	22µM	0	0
COc1ccccc1CN1CCC(CNC(=O)c2cnn(-c3ccc(Cl)cc3)c2C2CCN(C(=O)OC(C)(C)C)CC2)CC1	?	0	0	0	-	?
CCCC(=O)NC(c1cccs1)c1cc([N+](=O)[O-])c2cccnc2c1O (configuration not stated)	21µM	0	0	0	0	?
O=C(Nc1cccc(F)c1)C1CCN(S(=O)(=O)c2ccc3[nH]c4c(c3c2)CCCCC4)CC1	18.4µM	0	0	0	-	0
CC(C)c1nc2sc3ccccc3c(=O)c2c(=O)n1Cc1ccccc1	26µM	0	0	0	0	0
COc1ccc(-c2nc3cc(NC(=O)Cc4ccc(OC)c(OC)c4)ccc3o2)cc1	15µM	0	0	?	0	?
CCN(C(=O)c1ccco1)c1nnc(-c2ccc(OC)cc2)s1	0	0	0	0	0	0
COC(=O)c1c(C)[nH]c(C(=O)/C=C/c2ccc(C)cc2)c1C	2.59µM	0	0	0	0	0
COc1ccc(CCC(=O)NCc2ccco2)cc1	?	0	0	11µM	0	0
CCOC(=O)C1=C(C)N=c2s/c(=C3/C(=O)Nc4ccccc43)c(=O)n2C1c1ccc(C)cc1 (configuration not stated)	0	0	0	45µM	0	0
O=C(c1ccc(S(=O)(=O)Cc2ccccc2Cl)c([N+](=O)[O-])c1)N1CCOCC1	?	?	0	14.1µM	0	0
CC1CC(C)CN(C(=O)c2ccc(-c3ccc([N+](=O)[O-])cc3)o2)C1 (configuration not stated)	0	0	0	17.8µM	-	0
N=c1n(CCN2CCOCC2)c2ccccc2n1CC(=O)c1cccc([N+](=O)[O-])c1	0	3.16µM	0	0	0	0
COc1cc(C(=O)CCN2CCC(c3ccccc3)C2)cc(OC)c1OC (configuration not stated)	0	?	0	0.501µM	0	0
CN1CCN(c2ncnc3c2[nH]c2ccc(F)cc23)CC1	0	0	0	0	0	0
O=C(Cn1c(SCC(=O)Nc2ccc(F)cc2)nc2ccccc21)NCc1ccc(Cl)cc1	-	0	0	0	-	0
O=C(c1ccco1)N1CCN(Cc2csc(-c3ccccc3Cl)n2)CC1	0	0	0	71µM	0	0
Cc1cccc(N(CC(O)Cn2c3ccccc3c3ccccc32)S(=O)(=O)c2ccc(F)cc2)c1 (configuration not stated)	?	0	0	0	-	0
CN(C)c1ccc(/C=C/c2cc[n+](C)cc2)cc1	4.11µM	0	0	0	0	20.6µM
CC(=O)Nc1ccc(C)cc1-c1nc2ccccc2n(CC(=O)c2ccc(Cl)cc2)c1=O	0	0	0	0	-	0
CCOC(=O)c1c(C)n(-c2ccccc2)c2ccc(OC(=O)c3ccccc3NC(=O)C(C)(C)C)cc12	0	0	0	0	-	0
COc1ccc(CN(Cc2ccccc2)S(=O)(=O)c2ccccc2)cc1COc1ccc(NC(C)=O)cc1	0	-	-	-	-	0
Cc1c2ccncc2cc2c1[nH]c1ccccc12	0	0	0	0[2.29 µM]	-	?
COc1cc(NC(=O)CSc2ccc(-c3sc(-c4ccccc4)nc3C)nn2)cc(OC)c1	0	0	0	0	-	0
CCCCOc1c(Cl)cc(C(=O)N(Cc2ccc(C)o2)C2CCS(=O)(=O)C2)cc1Cl (configuration not stated)	0	0	0	0	-	0
CC(C)c1ccc(NC(=O)C2CCCN(S(=O)(=O)c3cccc4cccnc34)C2)cc1 (configuration not stated)	0	0	0	0	-	0
Cc1ccc(NS(=O)(=O)c2ccc3c(c2)CCC(=O)N3)cc1Cl	0	-	-	-	-	0
O=c1cc(C(F)(F)F)[nH]c2ccc(C(F)(F)F)cc12	21µM	0	0	0[2.29 µM]	0	?
